This note sets out measurements from PubChem BioAssay (Tox21).

Assay [1] is described as follows: qHTS assay to test for compound auto fluorescence at 535 nm (green) in HEK293 cells (AID 720680).
Assay [2] in a line: qHTS assay to test for compound auto fluorescence at 460 nm (blue) in HEK293 cell free culture (AID 720681). The method, boiled down:
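Compounds were added to cell-free DMEM with 10% FBS and fluorescence read directly. The blue channel used 405 nm excitation and 460 nm emission, with triamterene as the reference fluorophore.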

Assay [3] can be described thus: qHTS assay to test for compound auto fluorescence at 590 nm (red) in HEK293 cell free culture (AID 720683). In a few lines: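 Cell-free wells of DMEM with 10% FBS received compound, and intrinsic fluorescence was read at excitation/emission 540/590 nm. Values expressed as equivalence to Rose Bengal sodium.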
Assay [4] is described as follows: qHTS assay to test for compound auto fluorescence at 590 nm (red) in HepG2 cell free culture (AID 720684). The method, boiled down: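 Compounds are added to culture medium (MEM, 10% FBS) lacking cells, then fluorescence is read at excitation 540 nm, emission 590 nm, with Rose Bengal sodium as the equivalency standard.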
Assay [5] can be described thus: qHTS assay to test for compound auto fluorescence at 460 nm (blue) in HepG2 cell free culture (AID 720685). In a few lines:
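Compound (23 nL) or DMSO pinned into cell-free MEM with 10% FBS; blue fluorescence read at 405/460 nm excitation/emission, expressed as auto-fluorescence equivalency to triamterene.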

Assay [6] is described as follows: qHTS assay to test for compound auto fluorescence at 535 nm (green) in HepG2 cell free culture (AID 720686).
Assay [7] in a line: qHTS assay to test for compound auto fluorescence at 460 nm (blue) in HepG2 cells (AID 720687). The method, boiled down:
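HepG2 cells in MEM with 10% FBS, attached overnight at 37 C, were exposed to compound or DMSO for 1 hr at 37 C, 5% CO2. Blue fluorescence was read at 405/460 nm, with triamterene as reference fluorophore.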

Assay [8] deals with Glucocorticoid receptor (Homo sapiens) (UniProt P04150). Description: qHTS assay to identify small molecule agonists of the glucocorticoid receptor (GR) signaling pathway (AID 720691; active = well fitted activation curve with a large enough effect in the signal ratio in the repeat runs, not every such curve was filed as active; the % refers to the signal ratio). Particulars: GR-bla HeLa, beta-lactamase reporter ratio, 18 h; activation: at 62.4 µM (top of the series). In a few lines: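 Fluorescence intensity from LiveBLAzer B/G FRET substrate (2 h, room temperature) reports beta-lactamase expression driven by the glucocorticoid response element in GR-bla HeLa cells after 18 h compound exposure at 37 C.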

Assay [9] in a line: qHTS assay to identify small molecule antagonists of the glucocorticoid receptor (GR) signaling pathway - cell viability counter screen (AID 720693). Also: nearly all actives have a fitted effect of over 55% in size. Also: potency is read from the fitted curve at half-maximal effect.
A short description of assay [10]: qHTS assay for identifying genotoxic compounds that show differential cytotoxicity against isogenic chicken DT40 cell lines with known DNA damage response pathways - wild type cell line (AID 743012). Also: nearly all actives have a fitted effect of over 60% in size. Also: potency is read from the fitted curve at half-maximal effect. In a few lines:
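Wild type DT40, 300 cells/well, ~0.5 h settle at 37 C/5% CO2; compounds in DMSO added by pintool; 40 h at 37 C/5% CO2; CellTiter-Glo, 30 min RT; luminescence.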

Assay [11] is described as follows: qHTS assay for identifying genotoxic compounds that show differential cytotoxicity against isogenic chicken DT40 cell lines with known DNA damage response pathways - Rev3 mutant cell line (AID 743014). Also: nearly all actives have a fitted effect of over 55% in size. Also: potency is read from the fitted curve at half-maximal effect.
Assay [12] can be described thus: qHTS assay for identifying genotoxic compounds that show differential cytotoxicity against isogenic chicken DT40 cell lines with known DNA damage response pathways - Rad54/Ku70 mutant cell line (AID 743015). Also: nearly all actives have a fitted effect of over 60% in size. Also: potency is read from the fitted curve at half-maximal effect.
Assay [13] in a line: qHTS assay to identify small molecule antagonists of the androgen receptor (AR) signaling pathway - cell viability counter screen (AID 743033; also: nearly all actives have a fitted effect of over 45% in size; also: potency is read from the fitted curve at half-maximal effect).
Assay [14] in a line: qHTS assay to identify small molecule antagonists of the androgen receptor (AR) signaling pathway using the MDA cell line - cell viability counter screen (AID 743041; also: nearly all actives have a fitted effect of over 45% in size; also: potency is read from the fitted curve at half-maximal effect). In a few lines:
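Same-well cytotoxicity was assessed by CellTiter-Fluor in MDA-kb2 AR-luc cells after 16 h of compound treatment under R1881 agonism.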

Assay [15] deals with Androgen receptor (Homo sapiens) (UniProt P10275). The assay can be described thus: qHTS assay to identify small molecule antagonists of the androgen receptor (AR) signaling pathway using the MDA cell line (AID 743042; also: nearly all actives have a fitted effect of over 55% in size; also: potency is read from the fitted curve at half-maximal effect). In a few lines:
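MDA-kb2 breast carcinoma cells carrying MMTV-luciferase (AR/GR responsive) were co-treated with compounds and the agonist R1881 for 16 h at 37C. Inhibition read as ONE-Glo luminescence; CellTiter-Fluor fluorescence measured in parallel for cytotoxicity.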

For assay [16], the target named is Glucocorticoid receptor (Homo sapiens) (UniProt P04150). The assay can be described thus: qHTS assay to identify small molecule antagonists of the glucocorticoid receptor (GR) signaling pathway (AID 720692; active = well fitted inhibition curve with a large enough effect in the signal ratio in the repeat runs, not every such curve was filed as active; the % refers to the signal ratio; also: potency is read from the fitted curve at half-maximal effect). In a few lines: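 HeLa GR-bla cells; cmpd + dex 5 nM final, 18 h 37 C; LiveBLAzer B/G FRET substrate 2 h RT; fluorescence intensity read. Antagonist mode, qHTS.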

For assay [17], the target named is Androgen receptor (Homo sapiens) (UniProt P10275). The assay can be described thus: qHTS assay to identify small molecule antagonists of the androgen receptor (AR) signaling pathway (AID 743035; active = well fitted inhibition curve with a large enough effect in the signal ratio in the repeat runs, not every such curve was filed as active; the % refers to the signal ratio). The method, boiled down: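 Fluorescence from a beta-lactamase FRET substrate (LiveBLAzer B/G, 2 h, room temperature) measured inhibition of R1881-stimulated signaling in GeneBLAzer AR-UAS-bla HEK293 cells exposed to compound for 16 h at 37C.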

The target is the same in assay [18]. Description: qHTS assay to identify small molecule agonists of the androgen receptor (AR) signaling pathway using the MDA cell line (AID 743040; also: nearly all actives have a fitted effect of over 20% in size). The method, boiled down:
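Human breast carcinoma MDA-kb2 reporter cells (MMTV-luc, AR/GR elements) were treated for 16 h at 37C in 0% CO2 following a 5 h settling period. Signal was quantified by ONE-Glo luminescence.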

“And” between values parts separate entries of the source, which are not always exact repeats. Equal entries are not always repeated. Inconclusive results are not listed. The source made the active and inactive calls. Unless noted, calls follow the shape of the dose curve; as a rule, active = well fitted curve in the direction sought with a large enough effect in the repeat runs; inconclusive = weak or mixed curves; inactive = no such curve, though single readings can be large; an effect the other way counts as inactive or inconclusive.

Sequence of Androgen receptor (Homo sapiens) (P10275 whole entry, looked up): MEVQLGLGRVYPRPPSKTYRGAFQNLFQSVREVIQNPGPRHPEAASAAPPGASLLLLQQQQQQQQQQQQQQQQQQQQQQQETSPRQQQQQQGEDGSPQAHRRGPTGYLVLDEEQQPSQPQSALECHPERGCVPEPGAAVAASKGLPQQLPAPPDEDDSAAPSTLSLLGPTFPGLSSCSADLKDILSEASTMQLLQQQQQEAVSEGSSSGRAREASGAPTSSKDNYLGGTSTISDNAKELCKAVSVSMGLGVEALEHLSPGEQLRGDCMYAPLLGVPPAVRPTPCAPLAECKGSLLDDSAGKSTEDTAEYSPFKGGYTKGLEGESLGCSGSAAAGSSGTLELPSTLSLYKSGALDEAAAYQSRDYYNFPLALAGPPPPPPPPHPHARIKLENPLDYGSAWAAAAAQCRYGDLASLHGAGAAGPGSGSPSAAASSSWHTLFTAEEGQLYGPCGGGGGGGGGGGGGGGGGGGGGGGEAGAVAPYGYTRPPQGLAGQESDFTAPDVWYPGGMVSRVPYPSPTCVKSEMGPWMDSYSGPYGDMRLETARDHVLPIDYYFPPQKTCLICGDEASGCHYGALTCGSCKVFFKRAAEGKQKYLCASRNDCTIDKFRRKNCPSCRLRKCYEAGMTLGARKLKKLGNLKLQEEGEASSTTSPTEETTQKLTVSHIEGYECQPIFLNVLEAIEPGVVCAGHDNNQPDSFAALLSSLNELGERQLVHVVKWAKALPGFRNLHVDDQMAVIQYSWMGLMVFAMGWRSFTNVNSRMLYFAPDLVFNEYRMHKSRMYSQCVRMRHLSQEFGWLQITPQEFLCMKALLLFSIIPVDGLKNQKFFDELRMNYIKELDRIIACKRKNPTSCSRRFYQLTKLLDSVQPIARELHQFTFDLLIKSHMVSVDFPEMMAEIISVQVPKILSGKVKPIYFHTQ
Sequence of Glucocorticoid receptor (Homo sapiens) (P04150 whole entry, looked up): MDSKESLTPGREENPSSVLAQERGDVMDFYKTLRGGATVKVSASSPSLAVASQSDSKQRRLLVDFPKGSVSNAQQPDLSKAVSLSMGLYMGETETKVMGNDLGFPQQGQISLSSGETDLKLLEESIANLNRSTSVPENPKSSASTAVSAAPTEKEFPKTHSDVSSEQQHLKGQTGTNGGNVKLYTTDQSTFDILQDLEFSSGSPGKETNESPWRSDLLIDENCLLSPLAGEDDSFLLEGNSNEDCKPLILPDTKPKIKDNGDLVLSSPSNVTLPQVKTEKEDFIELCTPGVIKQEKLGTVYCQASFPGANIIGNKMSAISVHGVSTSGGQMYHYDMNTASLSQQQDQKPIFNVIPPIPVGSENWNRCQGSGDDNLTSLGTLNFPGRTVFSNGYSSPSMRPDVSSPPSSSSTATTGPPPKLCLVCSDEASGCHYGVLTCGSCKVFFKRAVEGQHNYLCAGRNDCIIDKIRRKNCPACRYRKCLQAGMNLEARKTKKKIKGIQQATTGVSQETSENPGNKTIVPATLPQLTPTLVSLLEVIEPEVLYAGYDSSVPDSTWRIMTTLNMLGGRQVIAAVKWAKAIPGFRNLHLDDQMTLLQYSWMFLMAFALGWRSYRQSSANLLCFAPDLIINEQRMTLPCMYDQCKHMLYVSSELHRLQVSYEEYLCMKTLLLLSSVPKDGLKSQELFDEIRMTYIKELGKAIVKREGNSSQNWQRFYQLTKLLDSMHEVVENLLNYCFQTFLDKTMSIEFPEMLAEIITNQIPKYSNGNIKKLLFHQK

Regarding `O=C(O)CCCCCCC(=O)O`, the Potency entry in assay [1], in [2], in assay [3], in assay [4], in assay [5] and in assay [6] was “inactive” in each case. The Potency entry in [7], in assay [8], in [9], in [10], in assay [11] and in assay [12] was “inactive” each time. The Potency result in assay [13] and in assay [14] was “inactive” in each case.

`NC(=O)c1ccccc1N`: the Potency entry in [1], in assay [2], in assay [3], in assay [4], in assay [5] and in assay [6] was “inactive” each time. Further, the Potency entry in [9], in assay [10], in assay [11], in assay [12], in assay [13] and in assay [14] was “inactive” each time. Also, the Potency result in assay [15] was “inactive”.

With `COC(=O)[C@]1(C)CCC[C@@]2(C)[C@H]1CC=C1C=C(C(C)C)CC[C@@H]12`, the Potency result in assay [1], in [2], in assay [3], in [4], in [6] and in assay [8] was “inactive” throughout. Moreover, the Potency result in assay [16], in assay [9], in assay [13] and in [14] was “inactive” each time. Besides, in [12], the Potency was 61.1 µM (active).

In the case of `COC(=O)CC#N`, the Potency entry in assay [1], in assay [2], in [3], in assay [4], in assay [5] and in [6] was “inactive” each time. The Potency result in [7], in assay [9], in assay [10], in [11], in assay [12] and in [13] was “inactive” each time. Further, the Potency entry in assay [14] was “inactive”.

On to `CN(C)CCOC(c1ccccc1)c1ccccc1` (tested in a mixture with another compound), for which the Potency entry in assay [1], in assay [2], in assay [3], in assay [4], in assay [5] and in [6] was “inactive” each time. In addition, the Potency entry in assay [7], in assay [8], in assay [9] and in assay [14] was “inactive” in each case.

On to `C(=C/c1ccccc1)/c1ccccc1`, for which the Potency entry in assay [1], in [2], in assay [3], in [4], in assay [5] and in [6] was “inactive” each time. In addition, the Potency entry in [7], in assay [9], in assay [10], in assay [11], in assay [12] and in assay [13] was “inactive” each time. Further, in assay [14], the Potency result is “inactive”.

As to `Cn1cnc2ncnc(N)c21`, the Potency result in [1], in assay [2], in assay [3], in assay [4], in [5] and in assay [6] was “inactive” in each case. The Potency result in assay [7], in assay [9], in assay [10], in [11], in assay [12] and in [13] was “inactive” throughout. Besides, the Potency entry in [14] is “inactive”.

Turning to `C[C@]12CC[C@H]3C(=CCc4cc(O)ccc43)[C@@H]1CCC2=O`, the Potency result in assay [1], in assay [2], in [3], in [4], in assay [5] and in assay [6] was “inactive” throughout. The Potency entry in assay [7] and in assay [9] was “inactive” throughout. The Potency in [16] is 11 µM (active); in [11] it was 54.5 µM (active); in assay [12] it was 48.6 µM (active); in assay [15] it was 27.3 µM (active).

On to `CCCC(CC)CCCCCCCN` (stereo unspecified), for which the Potency entry in [1], in [2], in assay [3], in assay [4], in assay [6] and in [7] was “inactive” each time. Further, the Potency result in assay [8], in [16], in [9], in assay [10], in assay [12] and in assay [13] was “inactive” throughout. Moreover, the Potency result in assay [14] was “inactive”.

Take `O=C(O)c1cccc(Cl)n1`: the Potency result in assay [1], in assay [2], in assay [3], in assay [4], in [6] and in [7] was “inactive” each time. Also, the Potency entry in [9], in assay [13], in assay [17], in assay [18], in assay [14] and in assay [15] was “inactive” in each case. The figures for the Potency in assay [10], in [11] and in assay [12] were 19.3 µM (active), 61.1 µM (active) and 61.1 µM (active), respectively.

For `CC(O)C#CC(C)O` (stereo unspecified), the Potency result in assay [1], in [2], in assay [3], in assay [4], in [5] and in assay [6] was “inactive” each time. Also, the Potency entry in assay [7], in assay [8] and in [14] was “inactive” throughout. The Potency was 9.59 µM (active) in assay [10], 7.62 µM (active) in [11], 10.8 µM (active) in assay [12] and 48.5 µM (active) in [13].

Take `O=C1NCN(c2ccccc2)C12CCN(CCCC(c1ccc(F)cc1)c1ccc(F)cc1)CC2`: the Potency entry in assay [1], in assay [2], in [3], in assay [4], in assay [5] and in assay [6] was “inactive” each time. Also, the Potency entry in assay [7] and in [13] was “inactive” each time. Also, the Potency in [9] was 21.3 µM (active); in assay [11], 10.6 µM (active); in assay [12] it was 9.44 µM (active); in [14], 29.8 µM (active).

Take `c1ccc(Nc2cccc3ccccc23)cc1`: the Potency result in assay [1], in assay [2], in assay [3], in assay [4], in [5] and in assay [6] was “inactive” each time. Moreover, the Potency result in assay [7], in assay [8] and in assay [14] was “inactive” in each case. Moreover, the Potency in [9] is 44.2 µM (active); in [10], 69.5 µM (active); in [11] it was 61.9 µM (active) and 61.1 µM (active); in [12], 55.2 µM (active) and 61.1 µM (active).

Regarding `Cc1ccc(N)cc1O`, the Potency result in assay [1], in assay [2], in assay [3], in assay [4], in [5] and in assay [6] was “inactive” each time. The Potency result in [7], in [8], in assay [9] and in [13] was “inactive” in each case. Further, the Potency was 30.6 µM (active) in assay [10], 56.1 µM (active) in assay [11] and 52 µM (active) in [12].

For the molecule `CCOC(=O)C1=C(C)NC(C)=C(C(=O)OCC)C1c1ccccc1/C=C/C(=O)OC(C)(C)C`, the Potency entry in [1], in assay [2], in assay [3], in assay [4], in assay [5] and in [6] was “inactive” throughout. Moreover, the Potency result in assay [7], in assay [13] and in assay [14] was “inactive” each time. Further, the Potency was 2.66 µM (active) in assay [10], 3.76 µM (active) in [11] and 5.96 µM (active) in assay [12].

For the molecule `N#CSCSc1nc2ccccc2s1`, the Potency result in assay [1], in assay [2], in assay [3], in assay [4], in assay [5] and in [6] was “inactive” each time. The Potency in assay [16] is 24.5 µM (active); in assay [10], 0.864 µM (active); in assay [11], 0.969 µM (active); in assay [12], 0.969 µM (active); in [13], 13.8 µM (active).
